Results published in PubChem BioAssay (NCI).
About 83,000 compounds went through this panel and 20% of them were active in at least one assay; those are over-represented in the sample as a whole.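 Single-dose data. Exposure time 48 hours. Values below 10 considered active.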 A number with no mark means an inactive call. The source made the active and inactive calls.

system: SF-539 CNS; experiment: NCI-60 one-dose screen, 48 h (100 = growth as untreated, 0 = no growth, -100 = all killed); conditions: 10 µM unless noted

| Structure (SMILES) | growth |
| --- | --- |
| Cc1ccc(C(C)C)cc1C(=O)C[n+]1ccccc1 | 97.1% |
| COc1ccc2c(c1)/C(=C/c1sc(=S)n(Cc3ccco3)c1O)C=N2 | 11.2% |
| Cc1cc2[nH]c(=O)c3c4ncccc4cn3c2cc1C | 26.7% |
| Cc1nc2ccccc2c(/C=C/c2ccccc2)c1C(=O)/C=C/c1ccc(C(F)(F)F)cc1 | -84.9% (active) |
| CN1CCN(CC(=O)N2c3cccc4cccc(c34)N(C(=O)CN3CCN(C)CC3)C2c2cn(-c3ccccc3)nc2-c2cccc([N+](=O)[O-])c2)CC1 | -86.1% (active) |
| Cc1ccc(S(=O)(=O)N/N=C/C2(c3ccccc3)CC2)cc1 | 114% |
| COc1cc(Nc2cn[nH]c2-c2ccc(Cl)cc2)cc(OC)c1OC | 43.4% |
| CNC(=O)c1cc(-n2ccc3cc(NC(=O)c4ccc(N5CCOCC5)c(C(F)(F)F)c4)ccc32)ccn1 | 30.6% |
| CN1CCN(c2ccc(-c3cc4c(Nc5ccc(F)c(Cl)c5)ncnn4c3)cc2)CC1 | 50.5% |

system: UACC-257 melanoma; experiment: as above; conditions: 10 µM unless noted

| Structure (SMILES) | growth |
| --- | --- |
| CC(=O)Oc1ccccc1C(=O)N=C1[Se]CCCN1C(=O)c1ccccc1OC(C)=O | 57.4% |
| O=C1NC(=O)C(Cn2cnc3ccccc32)N1 (stereo not drawn) | 101% |
| O=C1CCC(C(=O)NCCNCCNC(=O)C2CCC(=O)N2)N1 (stereo not drawn) | 93% |
| COc1cccc(-c2nc(-c3ccc(NC(=O)c4ccccc4)cc3)[nH]c2-c2ccnc(Br)c2)c1 | 49.4% |
| Nc1cc2c(cc1Br)-c1cc(Cl)ccc1C2=O | 103% |
| COc1cc2cc(Oc3ccc(NC(=O)Nc4cc(C(F)(F)F)cc(C(F)(F)F)c4)cc3)c(C)nc2cc1OCCN1CCOCC1 | 7.28% (active) |
| CCCCOc1nc2ccc(OC)cc2cc1-c1cc(-c2ccc(Cl)cc2)nc(-c2ccc(Cl)cc2)c1 | 99.6% |
| COc1ccc(N2C(=O)C(Oc3ccccc3)C2c2ccc(C)cc2)cc1 (stereo not drawn) | 95.3% |
| CC(C)c1cc(C(C)C)c(S(=O)(=O)Oc2ccc(NC(=O)c3ccc(Cl)cc3)cc2)c(C(C)C)c1 | 24.7% |
| COc1cc(C2CC(c3cccc(Br)c3)=NN2C(C)=O)cc(OC)c1OC (stereo not drawn) | 81.7% |
| Brc1ccc2[nH]cc(-c3nc(-c4c[nH]c5ccncc45)cs3)c2c1 | -23.2% (active) |
| O=C(N/N=C/c1c(Cl)cccc1Cl)c1ccc(C(F)(F)F)nc1Nc1cccc(C(F)(F)F)c1 | 7.6% (active) |
| Cc1[nH]c(C(=O)Nc2ccc(C(=O)N3CCNCC3)cc2OC(C)C)c(Cl)c1Cl | 101% |
| O=c1c2cc(F)cc(Cl)c2sc2c(NCCCNCCO)nc3ccccc3c12 | 109% |
| Cc1[nH]c(C(=O)Nc2ccc(C(=O)NCCN)cc2OC(C)C)c(Cl)c1Cl | 105% |
| O=C(S)CNC(=O)c1ccccc1 | 98% |
| COc1cccc(OC)c1C(=O)N[C@@H]1C(=O)N2[C@@H]1SC(C)(C)[C@@H]2C(=O)O | 103% |
| CCCCn1c(-c2ccc(C(=O)O/N=C(\N)c3ccc(OC)cc3)cc2)nc(-c2ccccc2)c1-c1ccccc1 | 43.7% |
| CCCCCCN(CCCCCC)c1ccc(/C=C2/SC(=O)NC2=O)c(C)c1 | 103% |
| COc1cc(C(=O)N2N=C(c3ccc(S(C)(=O)=O)cc3)CC2c2ccco2)cc(OC)c1OC (stereo not drawn) | 80.6% |
| COc1ccc(-c2cc(-c3ccc(Cl)cc3)c(C#N)c(=O)n2CCCCCC(=O)Nc2ccccc2N)cc1 | 23.4% |
| COc1cccc(-c2nn(-c3ccccc3)cc2-c2ccnc(N3CCOCC3)c2)c1 | 111% |
| COc1cc(CNS(=O)(=O)c2ccc(C)cc2)ccc1OCc1cn(-c2ccccc2)nn1 | 82.3% |
| O=C(CCOCCNC(=O)COc1ccc2c(c1)OCC(c1ccc(F)cc1)C2=O)NCCCC(O)(P(=O)(O)O)P(=O)(O)O (stereo not drawn) | 112% |
| COc1ccc(C(=O)n2nc(-c3ccccc3)nc2N)cc1OC | 98.4% |
| Cc1cc(C)c(-c2c(N)cc(Br)cc2Br)c(N)c1 | 66.8% |
| [O-][n+]1c2ccccc2[n+]([O-])c2c3ccccc3[nH]c21 | -31.3% (active) |
| Cc1c(C(=O)/C=C/Nc2c(Cl)cc(S(N)(=O)=O)cc2Cl)sc2nc3ccccc3n12 | 105% |
| Cc1ccc(C(C)C)cc1C(=O)C[n+]1ccccc1 | 115% |
